Drawing on PubChem BioAssay (NCATS), this text covers outcome, max response and Potency for 15 compounds.

Inconclusive results are not listed. A call without a number means that no potency is given here. Activity calls are given as the source filed them. The call rests on the fitted dose curve; in most records, active means well fitted inhibition curve with a large enough effect; inconclusive means small, poorly fitted or top-dose-only effect; inactive means flat fitted curve, though single readings scatter.
Further: nearly all actives have a fitted effect of over 60% in size.

The first test has as its system NIH3T3. Nature of the test: Cytotoxic Profiling of Annotated Libraries Using Quantitative High-Throughput Screening (AID 1296008). Further: potency means the concentration at half of the fitted maximal effect. To be noted: Five cell lines viability, CellTiter-Glo ATP luminescence, 48-72 h; max response: hits give low values. Put shortly: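 Cytotoxicity was measured as CellTiter-Glo ATP luminescence, read after 10 min at room temperature. Compound treatment of the cells lasted 48 or 72 hr at 37 degrees Celsius in a qHTS format.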
With `O=C(O)Cc1cc(I)c(Oc2ccc(O)c(I)c2)c(I)c1`, the compound was called inactive.

Turning to `COc1ccc2nc(NC(=O)Nc3ccccc3)sc2c1`, the max response is -17.1% (inactive).

Regarding `Nc1ccc(N=Nc2ccccc2)c(N)n1`, the max response was -0.826% (inactive).

Take `O=C(OCc1ccccc1)c1ccc(O)cc1`: the max response was 0.27% (inactive).

Consider `C[C@]12CC[C@@H]3c4ccc(OC(=O)c5ccccc5)cc4CC[C@H]3[C@@H]1CC[C@@H]2O`, for which the call was inactive.

Turning to `CC(=O)Nc1ccc(NC(=S)NC(=O)c2ccc(C(C)(C)C)cc2)cc1`, the Potency is 16.4 µM (active).

On to `CC(C)(C)c1ccc(CN2CCN(C(c3ccccc3)c3ccc(Cl)cc3)CC2)cc1` (stereo unspecified), for which the compound was classed as inactive.

With `C/C(=C\C(=O)OCCCCCCCCC(=O)O)C[C@@H]1OC[C@H](C[C@@H]2O[C@H]2[C@@H](C)[C@H](C)O)[C@@H](O)[C@H]1O`, the max response was -3.66% (inactive).

For the compound `O=C1c2ccccc2C(=O)c2c1ccc(O)c2O`, the max response was -5.2% (inactive).

As for `CC1CC(OC(=O)C(O)c2ccccc2)CC(C)(C)C1` (stereo unspecified), the max response is 2.78% (inactive).

Take `CCN(CC)CCOCCOC(=O)C(CC)(CC)c1ccccc1`: the max response is 0.0854% (inactive).

The subject of the next test is HACAT. The test can be described thus: qHTS assay to identify novel small-molecules to repurpose for Merkel cell carcinoma treatment (AID 1296009). The settings on record: MCC and control cell lines, CellTiter-Glo viability, 72 h; at 44.8 µM (top of the series). The method in brief: (§1)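 Cell viability measured by CellTiter-Glo following 72 hr compound treatment at 37 degree celsius, with NPC and MIPE libraries tested in 8- and 11-point concentration series.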
For the compound `O=C(O)Cc1cc(I)c(Oc2ccc(O)c(I)c2)c(I)c1`, the compound was classed as inactive.

Regarding `COc1ccc2nc(NC(=O)Nc3ccccc3)sc2c1`, the call was inactive.

On to `CC(=O)Oc1cccc2c1C(=O)c1c(OC(C)=O)cc(C(=O)O)cc1C2=O`, for which the call was inactive.

As for `CN(C)CCCSc1ccccc1NC(=O)/C=C/c1ccccc1`, the call was inactive.

Regarding `CC(C)(C)c1ccc(CN2CCN(C(c3ccccc3)c3ccc(Cl)cc3)CC2)cc1` (stereo unspecified), the compound was called inactive.

Take `CC1CC(OC(=O)C(O)c2ccccc2)CC(C)(C)C1` (stereo unspecified): the result was inactive.

With `C=C1CC[C@H](O)CC1=C/C=C1\CCC[C@]2(C)[C@@H]([C@H](C)/C=C/[C@H](C)C(C)C)CC[C@@H]12`, the outcome was inactive.

As to `CCN(CC)CCOCCOC(=O)C(CC)(CC)c1ccccc1`, the compound was classed as inactive.

In another test the test system is MCC-13. The test is described as above. The settings on record: MCC and control cell lines, CellTiter-Glo viability, 72 h; series mostly up to 46 µM. The method in brief:
as §1
On to `COc1ccc2nc(NC(=O)Nc3ccccc3)sc2c1`, for which the compound was classed as inactive.

For `Nc1ccc(N=Nc2ccccc2)c(N)n1`, the call was inactive.

As to `CC(=O)Oc1cccc2c1C(=O)c1c(OC(C)=O)cc(C(=O)O)cc1C2=O`, the compound was classed as inactive.

As to `O=C(OCc1ccccc1)c1ccc(O)cc1`, the result was inactive.

As to `CN(C)CCCSc1ccccc1NC(=O)/C=C/c1ccccc1`, the call was inactive.

With `O=C1c2ccccc2C(=O)c2c1ccc(O)c2O`, the result was inactive.

Take `Oc1ccc(/C=C/c2cc(O)cc(O)c2)cc1`: the compound was called inactive.

For a further test, the system named is MCC-26. Described as above. To be noted: MCC and control cell lines, CellTiter-Glo viability, 72 h; series mostly up to 46 µM. The method in brief:
as §1
On to `COc1ccc2nc(NC(=O)Nc3ccccc3)sc2c1`, for which the compound was classed as inactive.

Consider `Nc1ccc(N=Nc2ccccc2)c(N)n1`, for which the compound was classed as inactive.

For `CC(=O)Oc1cccc2c1C(=O)c1c(OC(C)=O)cc(C(=O)O)cc1C2=O`, the call was inactive.

`O=C(OCc1ccccc1)c1ccc(O)cc1`: the result was inactive.

As for `CN(C)CCCSc1ccccc1NC(=O)/C=C/c1ccccc1`, the compound was classed as inactive.

Take `O=C1c2ccccc2C(=O)c2c1ccc(O)c2O`: the result was inactive.

In the case of `Oc1ccc(/C=C/c2cc(O)cc(O)c2)cc1`, the outcome was inactive.

The next test relates to MKL-1. The description is as above. To be noted: MCC and control cell lines, CellTiter-Glo viability, 72 h; series mostly up to 46 µM. The method in brief: as §1
In the case of `COc1ccc2nc(NC(=O)Nc3ccccc3)sc2c1`, the compound was called inactive.

For the compound `Nc1ccc(N=Nc2ccccc2)c(N)n1`, the result was inactive.

With `CC(=O)Oc1cccc2c1C(=O)c1c(OC(C)=O)cc(C(=O)O)cc1C2=O`, the result was inactive.

Consider `O=C(OCc1ccccc1)c1ccc(O)cc1`, for which the result was inactive.

Turning to `CN(C)CCCSc1ccccc1NC(=O)/C=C/c1ccccc1`, the compound was called inactive.

On to `O=C1c2ccccc2C(=O)c2c1ccc(O)c2O`, for which the compound was classed as inactive.

Take `Oc1ccc(/C=C/c2cc(O)cc(O)c2)cc1`: the outcome was inactive.

In another test the test system is MKL-2. Described as above. The settings on record: MCC and control cell lines, CellTiter-Glo viability, 72 h; series mostly up to 46 µM. Put shortly: as §1
Turning to `COc1ccc2nc(NC(=O)Nc3ccccc3)sc2c1`, the outcome was inactive.

On to `Nc1ccc(N=Nc2ccccc2)c(N)n1`, for which the result was inactive.

With `CC(=O)Oc1cccc2c1C(=O)c1c(OC(C)=O)cc(C(=O)O)cc1C2=O`, the compound was classed as inactive.

Take `O=C(OCc1ccccc1)c1ccc(O)cc1`: the outcome was inactive.

On to `CN(C)CCCSc1ccccc1NC(=O)/C=C/c1ccccc1`, for which the call was inactive.

Consider `O=C1c2ccccc2C(=O)c2c1ccc(O)c2O`, for which the result was inactive.
